The values below come from PubChem BioAssay (NCATS).

“And” between values parts separate entries of the source, which are not always exact repeats. Equal values may be shown once. A number with no mark means an inactive call. Records with an inconclusive call do not appear. The source made the active and inactive calls. Unless noted, calls come from the whole dose curve.

In assay [1] the target is Lysosomal acid glucosylceramidase (Homo sapiens) (UniProt P04062). The assay can be described thus: Glucocerebrosidase-p2 (AID 348; in the data active = potency below about 10 µM; note: potency is the fitted concentration of half-maximal effect). The conditions noted are these: purified GBA, blue fluorogenic substrate, 40 min. The gist of the method:
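Normal human glucocerebrosidase (0.2 nM) with blue fluorogenic substrate (80 uM final) in citrate/phosphate pH 5.9 with 10mM sodium taurocholate, 0.01% tween-20; 40 min RT, NaOH/glycine stop; fluorescence Ex 365/Em 440; AC50 from a titration from 0.6 nM upwards.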

The nature of assay [2]: AP1 Signaling Pathway (AID 357; active = well fitted curve in either direction with a large enough effect, not every such curve was filed as active;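 note: ME-180 reporter cells stimulated with EGF at its EC50 level; % is set by controls: 0 for no effect and ±100 for the full control effect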). As to conditions: ME-180 AP-1-bla reporter, EGF-induced, beta-lactamase ratio, 5 h; series mostly up to 38 µM. A digest of the protocol:
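First, ME-180 AP-1-bla cells were cultured overnight at 37 °C in low-serum Opti-MEM. Next, titrated compounds with EC50 EGF were incubated 5 hours. Finally, CCF4 was added for 2.5 hours and the 460/530 nm ratio recorded.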

Assay [3] concerns the target Cytochrome P450 1A2 (Homo sapiens) (UniProt P05177). As to the kind of experiment: p450-cyp1a2 (AID 410).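 For activity change, negative = inhibition: -100% = full effect of reference inhibitor.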 Note: potency is the fitted concentration of half-maximal effect. As to conditions: recombinant CYP1A2, luciferin-ME demethylation, luminescence; series mostly up to 57 µM. A digest of the protocol: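 20nM CYP1A2, 100uM Luciferin-ME (=Km), 100mM KPO4; cpd 10 min RT; +NADPH regen, 60 min RT; stop/detect 20 min; luminescence. Normalized to furafylline 57 uM = full inhibition.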

A short description of assay [4]: NFAT Signaling Pathway (AID 444; active = well fitted curve in either direction with a large enough effect, not every such curve was filed as active;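 note: carbachol stimulus at about its EC50 of 1 µM final; % is set by controls: 0 for no effect and ±100 for the full control effect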). As to conditions: Jurkat NFAT-bla M1, carbachol, beta-lactamase ratio, 5 h; series mostly up to 38 µM. A digest of the protocol:
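Read-out: CCF4 FRET ratio (460 nm/530 nm) after 1 h RT dye loading, used for %activity and AC50 from titration series. Cells: Jurkat NFAT-β-lactamase/M1 line, treated with compound plus 1 uM carbachol for 5 h, 37 °C.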

Assay [5] can be described thus: Stat Signaling Pathway (AID 446; active = well fitted curve in either direction with a large enough effect, not every such curve was filed as active;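 note: ME-180 cervical cancer cells given 40 pM IL-6 alongside compound; SIE-controlled beta-lactamase reporter measured as 460/530 nm FRET emission ratio; % is set by controls: 0 for no effect and ±100 for the full control effect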). As to conditions: ME-180 (cervical carcinoma) SIE beta-lactamase reporter, IL-6 stimulated, 5 h; series mostly up to 17.2 µM. The gist of the method:
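FRET read-out (405 nm excitation, 460/530 nm emission) of a beta-lactamase reporter under a STAT-inducible element in ME-180 cervical carcinoma cells. Cells with compound receive 40 pM IL-6 for 5 h. Values are normalised to AC90 stimulation and AC90 JAK-inhibitor controls.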

Assay [6] deals with Glucocorticoid receptor (Homo sapiens) (UniProt P04150). The assay can be described thus: GR-EFC Redistribution (AID 451). Note: potency is the fitted concentration of half-maximal effect. The conditions noted are these: CHO-K1 GR-EFC translocation, beta-gal luminescence, 2 h. A digest of the protocol:
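Translocation of GR-ED fusion to nuclear EA restores b-gal, read by luminescence after 1 h room-temperature detection. Engineered CHO-K1 biosensor cells, 1,000/well, exposed 2 h at 37 C to titrations up to 46 uM final.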

In assay [7] the target is Mitogen-activated protein kinase 10 (Mus musculus) (UniProt Q61831). As to the kind of experiment: JNK3 AlphaScreen Assay (AID 530; active = well fitted curve in either direction with a large enough effect, not every such curve was filed as active;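 note: kinase came from lysate of stimulated human HepG2 cells; signal reports phosphorylation of biotinylated GST-cJun 1-79 at Ser73 with 10 µM ATP; % is set by controls: 0 for no effect and ±100 for the full control effect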). The conditions noted are these: JNK3 lysate, c-Jun phosphorylation; series mostly up to 57.1 µM. A digest of the protocol:
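Kinase buffer: 20 mM Tris-HCl pH 7.6, 10 mM MgCl2, 1 mM DTT, 0.1 mM Na3VO4, 0.01% Tween-20; ATP 10 uM. Substrate biotin-GST-cJun(1-79), enzyme from activated HepG2 lysates. Detection by Ser73 phospho-antibody AlphaScreen.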
(In general: In Alpha technology, singlet oxygen from a donor bead excites a nearby acceptor bead.)

Assay [8] concerns the target Glucocorticoid receptor (Homo sapiens) (UniProt P04150). The assay can be described thus: GR-GFP Redistribution (AID 450;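 active = compounds whose dose series gives a full or clear partial fitted curve of increased nuclear translocation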; note: potency is the fitted concentration of half-maximal effect). As to conditions: U2OS GR-GFP nuclear translocation, laser cytometry, 2 h.
Assay [9] is described as follows: Cell Viability - BJ (AID 421).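 Note: potency is the fitted concentration of half-maximal effect; cells exposed to compound for 40 hours at 37 °C before readout.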 The conditions noted are these: BJ fibroblast viability, qHTS. A digest of the protocol:
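Cytotoxicity as drop in intracellular ATP (CellTiter-Glo, 20 min RT) after 40 hr compound exposure of BJ fibroblasts at 37 °C. Titrations scaled between DMSO and 100 uM tamoxifen, Hill-fitted for AC50.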

Assay [10] in a line: Cell Viability - Jurkat (AID 426;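 active = dose-dependent loss of cell ATP signal giving a full or clear fitted curve, ranked by lower potency value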;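 note: potency is the fitted concentration of half-maximal effect; cells exposed to compound for 40 hours at 37 °C before ATP read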). As to conditions: qHTS. The gist of the method:
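Luminescent ATP read-out (CellTiter-Glo, 20 min at room temperature) after 40 hr compound exposure at 37 °C of Jurkat E6-1 cells, 5000/well. Decreased ATP taken as cytotoxicity; AC50 from standard Hill equation.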

The nature of assay [11]: Cell Viability - Hek293 (AID 427;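 active = compounds whose dose-response curve shows a full or clear partial loss of cell viability, called from curve shape rather than a numeric limit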;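 note: potency is the fitted concentration of half-maximal effect; cells exposed to compound for 40 hours at 37 °C before reading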). The conditions noted are these: qHTS. A digest of the protocol:
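Luminescent ATP content (CellTiter-Glo, 20 min at room temperature) was measured after a 40 hr, 37 °C compound exposure of HEK293 cells. AC50 values came from Hill-equation fits of qHTS concentration-response data normalized to DMSO and 100 uM tamoxifen.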
Background: qHTS replaces the single test concentration by a dilution series.

A short description of assay [12]: Cell Viability - HepG2 (AID 433).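 Note: potency is the fitted concentration of half-maximal effect; potency for ATP loss meaning cytotoxicity.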 As to conditions: qHTS. A digest of the protocol:
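Read-out is luciferase-based quantitation of cellular ATP as a measure of viable HepG2 cells after 40 h treatment at 37 °C. Signal decrease is scaled between DMSO-only and 100 uM tamoxifen controls, with AC50 fitted by the Hill equation.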

The nature of assay [13]: Cell Viability - MRC5 (AID 434).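 Note: potency is the fitted concentration of half-maximal effect; cells exposed to compound for 40 hours at 37 °C; potency reflects cytotoxicity seen as loss of intracellular ATP.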 As to conditions: MRC5 lung fibroblast viability, qHTS. A digest of the protocol: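 AC50 values come from Hill-equation fits of intracellular ATP loss, measured by CellTiter-Glo luminescence. Normal lung fibroblasts (MRC5) had 40 hr compound treatment at 37 C, normalized between DMSO and 100 uM tamoxifen.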
Assay [14] can be described thus: Cell Viability - SK-N-SH (AID 435). Note: potency is the fitted concentration of half-maximal effect. The conditions noted are these: SK-N-SH neuroblastoma cell viability qHTS. The gist of the method: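 Luminescent ATP signal served as the viability read-out after 40 hours of compound treatment of human neuroblastoma SK-N-SH cells. Concentration-response data, scaled between DMSO and 100 uM tamoxifen, gave AC50 values by standard Hill modeling.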

The nature of assay [15]: Cell Viability - N2a (AID 540; active = well fitted curve in the direction sought with a large enough effect; an effect the other way counts as inactive or inconclusive;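 note: plate controls were DMSO alone for no effect and tamoxifen control for full effect; nearly all actives have a fitted effect of over 45% in size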). The conditions noted are these: N2a mouse neuroblastoma cell viability; series mostly up to 92.2 µM. A digest of the protocol:
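N2a mouse neuroblastoma, 1500 cells/well, 5 hr settle; compound 40 hr, 37 °C; CellTiter-Glo 20 min RT; luminescence; Hill-fit AC50.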

A short description of assay [16]: Cell Viability - NIH 3T3 (AID 541; active = well fitted curve in the direction sought with a large enough effect; an effect the other way counts as inactive or inconclusive;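 note: plate controls were DMSO alone for no effect and tamoxifen positive control for full effect; nearly all actives have a fitted effect of over 25% in size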). As to conditions: NIH 3T3 cell viability, qHTS; series mostly up to 92.2 µM. A digest of the protocol:
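qHTS format; 40 hr compound exposure, 37 °C; CellTiter-Glo luminescence (cellular ATP) read-out after 20 min at RT. Decrease in ATP = cytotoxicity; AC50 from standard Hill fit.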

Assay [17] is described as follows: Cell Viability - HUV-EC-C (AID 542; active = well fitted curve in the direction sought with a large enough effect; an effect the other way counts as inactive or inconclusive; note: % is set by controls: 0 for no effect and ±100 for the full control effect; nearly all actives have a fitted effect of over 35% in size). As to conditions: HUV-EC-C endothelial cell viability, qHTS; series mostly up to 92.2 µM. A digest of the protocol: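 Luminescent ATP read-out (CellTiter-Glo, 20 min room temperature) after 40 hr compound treatment of HUV-EC-C cells at 37 °C. Concentration-response data fitted with the standard Hill equation to give AC50; tamoxifen and doxorubicin served as positive controls.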

A short description of assay [18]: Cell Viability - H-4-II-E (AID 543; active = well fitted curve in the direction sought with a large enough effect; an effect the other way counts as inactive or inconclusive; note: % is set by controls: 0 for no effect and ±100 for the full control effect; nearly all actives have a fitted effect of over 35% in size). The conditions noted are these: H-4-II-E rat hepatoma viability; series mostly up to 92.2 µM. A digest of the protocol:
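qHTS, rat hepatoma H-4-II-E, 1500 cells/well; 40 hr compound exposure, 37 °C; CellTiter-Glo ATP luminescence after 20 min RT; AC50 by standard Hill fit.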

A short description of assay [19]: Cell Viability - SH-SY5Y (AID 544; active = well fitted curve in the direction sought with a large enough effect; an effect the other way counts as inactive or inconclusive;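 note: 0% = DMSO alone and -100% = 100 µM tamoxifen; nearly all actives have a fitted effect of over 55% in size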). The conditions noted are these: SH-SY5Y neuroblastoma cell viability; series mostly up to 92.2 µM. The gist of the method:
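SH-SY5Y, 1500 cells/well, 5 hr pre-incubation 37 °C; cpd 40 hr 37 °C; CellTiter-Glo 20 min RT; luminescence (ATP) read. qHTS concentration-response, Hill fit → AC50. Tamoxifen, doxorubicin as positive controls.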

Assay [20] in a line: Cell Viability - Renal Proximal Tubule (AID 545; active = well fitted curve in the direction sought with a large enough effect; an effect the other way counts as inactive or inconclusive;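 note: 0% = DMSO only and -100% = 100 µM tamoxifen; nearly all actives have a fitted effect of over 40% in size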). The conditions noted are these: renal proximal tubule cells viability, primary cells of rat origin; series mostly up to 91.7 µM. A digest of the protocol: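 Luminescent ATP signal (CellTiter-Glo) served as the viability read-out after 40 hr compound exposure of freshly isolated rat proximal tubule cells at 37 °C. Concentration-dependent ATP loss was fitted with the Hill equation to give AC50.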

Sequence of Glucocorticoid receptor (Homo sapiens) (P04150 whole entry, looked up, the tested form may be a part): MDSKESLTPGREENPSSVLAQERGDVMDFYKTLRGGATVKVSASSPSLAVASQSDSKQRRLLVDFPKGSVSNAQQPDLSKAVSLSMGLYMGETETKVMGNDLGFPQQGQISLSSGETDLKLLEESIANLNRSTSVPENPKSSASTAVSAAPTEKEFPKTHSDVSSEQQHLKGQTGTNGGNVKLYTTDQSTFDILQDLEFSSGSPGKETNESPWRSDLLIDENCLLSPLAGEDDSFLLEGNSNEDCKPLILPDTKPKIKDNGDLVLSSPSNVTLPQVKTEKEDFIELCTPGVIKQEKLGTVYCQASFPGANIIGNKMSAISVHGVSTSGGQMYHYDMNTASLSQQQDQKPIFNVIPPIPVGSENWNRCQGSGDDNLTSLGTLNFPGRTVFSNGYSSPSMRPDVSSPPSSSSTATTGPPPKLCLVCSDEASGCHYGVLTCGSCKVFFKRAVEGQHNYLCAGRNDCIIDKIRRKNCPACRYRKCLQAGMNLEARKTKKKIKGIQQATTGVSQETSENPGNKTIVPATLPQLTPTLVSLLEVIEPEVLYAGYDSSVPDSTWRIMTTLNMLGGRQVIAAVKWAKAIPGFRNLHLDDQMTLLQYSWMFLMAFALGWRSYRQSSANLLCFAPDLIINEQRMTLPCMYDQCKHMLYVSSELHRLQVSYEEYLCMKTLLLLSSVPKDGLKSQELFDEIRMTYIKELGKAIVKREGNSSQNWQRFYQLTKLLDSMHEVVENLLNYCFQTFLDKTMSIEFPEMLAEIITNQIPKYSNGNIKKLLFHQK
Sequence of Cytochrome P450 1A2 (Homo sapiens) (P05177 whole entry, looked up): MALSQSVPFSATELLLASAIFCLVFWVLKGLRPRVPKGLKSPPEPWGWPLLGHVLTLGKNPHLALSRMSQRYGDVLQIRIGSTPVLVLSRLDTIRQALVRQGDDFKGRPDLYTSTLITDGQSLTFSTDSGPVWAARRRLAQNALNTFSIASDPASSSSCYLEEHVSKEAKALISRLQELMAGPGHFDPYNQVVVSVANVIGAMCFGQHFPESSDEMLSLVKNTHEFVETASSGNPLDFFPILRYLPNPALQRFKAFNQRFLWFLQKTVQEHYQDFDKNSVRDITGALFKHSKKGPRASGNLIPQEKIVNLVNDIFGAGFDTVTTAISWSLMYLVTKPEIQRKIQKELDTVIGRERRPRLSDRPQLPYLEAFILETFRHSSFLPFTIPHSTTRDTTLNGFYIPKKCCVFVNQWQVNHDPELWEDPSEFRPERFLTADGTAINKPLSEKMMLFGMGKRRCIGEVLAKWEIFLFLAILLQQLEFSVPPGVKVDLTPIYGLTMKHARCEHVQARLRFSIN
Sequence of Lysosomal acid glucosylceramidase (Homo sapiens) (P04062 whole entry, looked up): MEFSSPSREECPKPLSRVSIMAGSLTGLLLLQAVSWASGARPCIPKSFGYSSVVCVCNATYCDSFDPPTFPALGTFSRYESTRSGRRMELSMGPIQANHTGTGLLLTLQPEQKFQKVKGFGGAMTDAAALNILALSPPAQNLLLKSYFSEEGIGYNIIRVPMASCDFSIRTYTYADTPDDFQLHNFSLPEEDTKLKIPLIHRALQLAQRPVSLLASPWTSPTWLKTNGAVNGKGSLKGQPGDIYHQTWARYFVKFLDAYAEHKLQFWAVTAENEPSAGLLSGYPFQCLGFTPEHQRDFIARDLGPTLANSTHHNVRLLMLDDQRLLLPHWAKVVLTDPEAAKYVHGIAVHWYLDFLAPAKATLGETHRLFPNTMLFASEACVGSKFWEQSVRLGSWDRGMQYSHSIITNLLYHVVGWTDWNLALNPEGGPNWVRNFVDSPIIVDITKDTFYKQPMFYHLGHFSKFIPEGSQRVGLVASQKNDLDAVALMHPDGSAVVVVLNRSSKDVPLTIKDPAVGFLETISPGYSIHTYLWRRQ

`O=C(O)c1cc2ccccc2c(Cc2c(O)c(C(=O)O)cc3ccccc23)c1O`: the Potency was more than 11.4 µM in assay [1] and more than 9.22 µM in [6]. Further, the activity change, negative = inhibition in assay [2] is 13.4% [at 7.69 µM]; in assay [3] it was -4% [at 2.29 µM]; in assay [4], 6.69% [at 7.69 µM]; in assay [7] it was 3.49% [at 11.4 µM]. Also, the result in assay [5] was inactive.

For `CCc1ccccc1OC[C@@H](O)CN[C@H]1CCCc2ccccc21`, the Potency was 12.6 µM (active) in assay [3], more than 46 µM in assay [8] and more than 46 µM in assay [6]. Also, the call in assay [7] was inactive.

As to `CC(=O)C1=C(O)C=C2Oc3c(C(C)=O)c(O)c(C)c(O)c3[C@]2(C)C1=O`, the Potency in assay [3] is 2 µM (active); in [8], more than 46 µM; in assay [6], more than 46 µM. The outcome in assay [7] was inactive.

`COC1=CC(=O)C[C@@H](C)[C@@]12Oc1c(Cl)c(OC)cc(OC)c1C2=O`: in assay [3], the Potency entry is “inactive”. For the same compound, the Potency in assay [8] and in assay [6] was more than 46 µM in each case. Further, the call in assay [7] was inactive.

Consider `Cc1ccc(OC[C@H](O)[C@H](C)NC(C)C)c2c1CCC2`, for which the result in assay [2], in [4], in assay [5] and in [7] was inactive. The Potency in [3] was 1.58 µM (active) and 398 nM (active); in [8] it was more than 46 µM; in assay [6], more than 46 µM.

Take `COC(C)=O`: the Potency in [9], in assay [10], in [11], in [12], in assay [13] and in assay [14] was more than 92 µM in each case. The call in assay [7], in assay [15], in assay [16], in assay [17], in assay [18] and in assay [19] was inactive. For the same compound, the compound was classed as inactive in assay [20].

`CN(C)Cc1ccccc1`: the Potency in assay [9], in assay [10], in [11], in assay [12], in assay [13] and in assay [14] was more than 92 µM throughout. Besides, the result in assay [7], in assay [15], in assay [16], in [17], in assay [18] and in assay [19] was inactive. In addition, the compound was classed as inactive in [20].

`COc1cc(C[C@H]2C(=O)OC[C@@H]2Cc2ccc(OC)c(OC)c2)ccc1O`: the Potency is 31.6 µM (active) in [3] and more than 46 µM in assay [6]. Also, the outcome in assay [7] was inactive.

As to `CN(C)CCCn1cc(C2=C(c3c[nH]c4ccccc34)C(=O)NC2=O)c2ccccc21`, the results for the Potency in assay [3], in [8] and in assay [6] were 7.94 µM (active), more than 46 µM and more than 46 µM, respectively.

`COc1ccc2[nH]c(=O)c3c(c2c1)OC(C)(C)C=C3`: the results for the Potency in assay [3], in assay [8] and in [6] were 0.316 µM (active), more than 46 µM and more than 46 µM, respectively. The compound was called inactive in assay [7].

With `CCCCCCCCCC(=O)O`, the Potency in [9], in assay [10], in assay [11], in assay [12], in assay [13] and in assay [14] was more than 92 µM each time. In addition, the call in [7], in assay [15], in [16], in [17], in assay [18] and in [19] was inactive. Further, the call in assay [20] was inactive.

Turning to `C=Cc1ccccc1`, the Potency in [9], in assay [10], in assay [11], in [12], in [13] and in assay [14] was more than 92 µM each time. Further, the outcome in [7], in [15], in assay [16], in assay [17], in assay [18] and in assay [19] was inactive. Also, the compound was called inactive in assay [20].

As for `CC(C)CCNC(=O)[C@H](CC(C)C)NC(=O)[C@H]1O[C@@H]1C(=O)O`, the outcome in assay [2], in [4] and in [5] was inactive. The Potency in assay [8] is more than 20.6 µM.

Turning to `NCCCC(=O)O`, the result in assay [2], in [4] and in [7] was inactive. In addition, the Potency result in assay [3] is “inactive”. The Potency in assay [8] and in assay [6] was more than 46 µM in each case.

Take `O=C(O)CC(O)(CC(=O)O)C(=O)O`: the Potency in assay [9] is more than 92 µM; in assay [10], 58 µM (active); in assay [11], more than 92 µM; in [12], more than 92 µM; in assay [13], more than 92 µM; in assay [14] it was more than 92 µM. Moreover, the compound was classed as inactive in assay [7], in assay [15], in assay [16], in [17], in [18] and in [19]. The compound was called inactive in assay [20].

As to `C[C@]12CC[C@@H]3c4ccc(OS(=O)(=O)O)cc4CC[C@H]3[C@@H]1CCC2=O`, the result in assay [2], in assay [4] and in [5] was inactive. For the same compound, the Potency in assay [8] was more than 20.6 µM.
